From PubChem BioAssay (Tox21)
Results filed as inconclusive are left out. Active and inactive are the calls of the source. Unless noted, calls come from the whole dose curve; as a rule, active = well fitted curve in the direction sought with a large enough effect in the repeat runs; inconclusive = weak or mixed curves; inactive = no such curve, though single readings can be large; an effect the other way counts as inactive or inconclusive.

Columns and labels:
[1] = qHTS assay to identify small molecule antagonists of the glucocorticoid receptor (GR) signaling pathway - cell viability counter screen (AID 720693); note: nearly all actives have a fitted effect of over 55% in size
[2] = qHTS assay for identifying genotoxic compounds that show differential cytotoxicity against isogenic chicken DT40 cell lines with known DNA damage response pathways - Rad54/Ku70 mutant cell line (AID 743015); note: nearly all actives have a fitted effect of over 60% in size; note: potency is the fitted concentration of half-maximal effect
[3] = qHTS assay to identify small molecule antagonists of the androgen receptor (AR) signaling pathway - cell viability counter screen (AID 743033; note: nearly all actives have a fitted effect of over 45% in size)
[4] = qHTS assay to identify small molecule antagonists of the androgen receptor (AR) signaling pathway using the MDA cell line - cell viability counter screen (AID 743041; note: nearly all actives have a fitted effect of over 45% in size)
Summary of the method: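 Viability counter screen run alongside the AR antagonist reporter: cells seeded 5 h before compound, R1881 added, 16 h incubation at 37C without CO2, fluorescent CellTiter-Fluor signal quantified.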

[5] = qHTS assay to identify small molecule antagonists of the thyroid receptor (TR) signaling pathway - cell viability counter screen (AID 743064); note: nearly all actives have a fitted effect of over 50% in size
Summary of the method: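 GH3.TRE-Luc cells, 4 h pre-plating; cpd + T3 1 nM final; 37 °C 23.5 h; CellTiter-Fluor 30 min; fluorescence read.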

[6] = qHTS assay to identify small molecule antagonists of the thyroid receptor (TR) signaling pathway (AID 743065); note: series mostly up to about 70 µM; nearly all actives have a fitted effect of over 55% in size
Summary of the method: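 GH3.TRE-Luc rat pituitary cells carrying two TR response elements driving luciferase were plated for 4 h, given compound plus 1 nM T3 (final), and incubated 23.5 h at 37 C. ONE-Glo luminescence measured reporter inhibition; CellTiter-Fluor fluorescence tracked cytotoxicity.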

[7] = system: thyroid hormone receptor (rat, GH3 cells); assay: qHTS assay to identify small molecule agonists of the thyroid receptor (TR) signaling pathway (AID 743066; calls by dose curve)
[8] = biological target: Estrogen receptor (Homo sapiens) (UniProt P03372); assay: qHTS assay to identify small molecule antagonists of the estrogen receptor alpha (ER-alpha) signaling pathway (AID 743069; active = well fitted curve in the direction sought with a large enough effect in the signal ratio in the repeat runs, not every such curve was filed as active; the % refers to the signal ratio)
Chain of Estrogen receptor (Homo sapiens) (P03372 whole entry, looked up): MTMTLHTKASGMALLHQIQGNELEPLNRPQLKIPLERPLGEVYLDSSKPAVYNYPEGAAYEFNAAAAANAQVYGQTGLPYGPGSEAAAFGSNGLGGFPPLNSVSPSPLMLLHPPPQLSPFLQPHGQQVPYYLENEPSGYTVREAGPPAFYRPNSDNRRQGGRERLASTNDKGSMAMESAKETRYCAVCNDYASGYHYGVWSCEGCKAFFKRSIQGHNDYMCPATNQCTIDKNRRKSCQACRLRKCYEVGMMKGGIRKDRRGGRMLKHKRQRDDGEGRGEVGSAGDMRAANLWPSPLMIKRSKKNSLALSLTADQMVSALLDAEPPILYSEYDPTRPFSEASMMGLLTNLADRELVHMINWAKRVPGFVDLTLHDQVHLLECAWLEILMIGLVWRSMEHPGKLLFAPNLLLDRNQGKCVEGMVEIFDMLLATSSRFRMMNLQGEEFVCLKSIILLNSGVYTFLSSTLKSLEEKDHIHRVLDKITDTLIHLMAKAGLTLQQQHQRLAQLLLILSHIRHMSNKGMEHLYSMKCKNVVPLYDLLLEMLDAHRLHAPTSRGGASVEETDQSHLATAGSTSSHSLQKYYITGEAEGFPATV
Summary of the method: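 Estradiol-stimulated ER-alpha-UAS-bla HEK293 cells, 18 hr compound exposure at 37C. LiveBLAzer B/G substrate, 2 hr RT, fluorescence read.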

[9] = qHTS assay to identify small molecule antagonists of the estrogen receptor alpha (ER-alpha) signaling pathway - cell viability counter screen (AID 743074; calls by dose curve;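 note: HEK293 cells carrying ER-alpha-UAS-bla reporter stimulated with 17beta-estradiol; nearly all actives have a fitted effect of over 45% in size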)
[10] = biological target: Estrogen receptor (Homo sapiens) (UniProt P03372); assay: qHTS assay to identify small molecule agonists of the estrogen receptor alpha (ER-alpha) signaling pathway (AID 743075; calls by dose curve;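 note: HEK293 GripTite cells with ER-alpha and UAS-driven beta-lactamase reporter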)
[11] = biological target: Estrogen receptor (Homo sapiens) (UniProt P03372); assay: qHTS assay to identify small molecule agonists of the estrogen receptor alpha (ER-alpha) signaling pathway using the BG1 cell line (AID 743079); note: nearly all actives have a fitted effect of over 20% in size; note: potency is the fitted concentration of half-maximal effect
[12] = qHTS assay to identify small molecule antagonists of the estrogen receptor alpha (ER-alpha) signaling pathway using the BG1 cell line (AID 743080; calls by dose curve;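 note: BG1 cells stimulated with 17beta-estradiol alongside compound; series mostly up to about 70 µM; nearly all actives have a fitted effect of over 25% in size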)
Summary of the method: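 After 5 days in phenol-red-free 10% charcoal-stripped FBS medium, BG1-Luc-4E2 cells were seeded, left 24 h at 37 C, co-treated with compounds and 17beta-estradiol for 21.5 h, then assayed for viability and luciferase.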

[13] = qHTS assay to identify small molecule antagonists of the estrogen receptor alpha (ER-alpha) signaling pathway using the BG1 cell line - cell viability counter screen (AID 743081);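 note: compound given together with 17beta-estradiol as the ER stimulus; series mostly up to about 70 µM; nearly all actives have a fitted effect of over 45% in size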
Aromatase (Homo sapiens) = Aromatase (Homo sapiens) (UniProt P11511); assay: qHTS assay to identify aromatase inhibitors (AID 743083); note: series mostly up to about 70 µM; nearly all actives have a fitted effect of over 55% in size
Chain of Aromatase (Homo sapiens) (P11511 whole entry, looked up): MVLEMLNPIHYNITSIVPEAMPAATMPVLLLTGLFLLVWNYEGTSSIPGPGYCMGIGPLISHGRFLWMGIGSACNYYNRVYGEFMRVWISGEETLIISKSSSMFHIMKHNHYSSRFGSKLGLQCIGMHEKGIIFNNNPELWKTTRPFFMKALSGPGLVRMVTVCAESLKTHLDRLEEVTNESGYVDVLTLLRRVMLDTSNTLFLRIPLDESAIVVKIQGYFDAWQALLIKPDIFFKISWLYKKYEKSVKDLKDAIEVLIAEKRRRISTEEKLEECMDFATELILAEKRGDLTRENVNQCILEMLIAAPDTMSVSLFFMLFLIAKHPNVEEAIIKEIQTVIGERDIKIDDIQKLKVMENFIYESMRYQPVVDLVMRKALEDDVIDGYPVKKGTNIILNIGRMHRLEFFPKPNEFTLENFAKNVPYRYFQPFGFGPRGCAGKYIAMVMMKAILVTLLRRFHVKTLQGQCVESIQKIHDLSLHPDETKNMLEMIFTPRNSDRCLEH

[14] = qHTS assay for identifying genotoxic compounds that show differential cytotoxicity against isogenic chicken DT40 cell lines with known DNA damage response pathways - Rev3 mutant cell line (AID 743014); note: nearly all actives have a fitted effect of over 55% in size; note: potency is the fitted concentration of half-maximal effect
[15] = qHTS assay for identifying genotoxic compounds that show differential cytotoxicity against isogenic chicken DT40 cell lines with known DNA damage response pathways - wild type cell line (AID 743012); note: nearly all actives have a fitted effect of over 60% in size
Summary of the method: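 First, wild type DT40 cells were plated at 300 per well and equilibrated about 0.5 h at 37 C/5% CO2. Next, compounds in DMSO were added and exposure lasted 40 h. Finally, CellTiter-Glo was added for 30 min at room temperature and luminescence recorded.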

[16] = biological target: Androgen receptor (Homo sapiens) (UniProt P10275); assay: qHTS assay to identify small molecule antagonists of the androgen receptor (AR) signaling pathway (AID 743035; active = well fitted inhibition curve with a large enough effect in the signal ratio in the repeat runs, not every such curve was filed as active; the % refers to the signal ratio)
Chain of Androgen receptor (Homo sapiens) (P10275 whole entry, looked up): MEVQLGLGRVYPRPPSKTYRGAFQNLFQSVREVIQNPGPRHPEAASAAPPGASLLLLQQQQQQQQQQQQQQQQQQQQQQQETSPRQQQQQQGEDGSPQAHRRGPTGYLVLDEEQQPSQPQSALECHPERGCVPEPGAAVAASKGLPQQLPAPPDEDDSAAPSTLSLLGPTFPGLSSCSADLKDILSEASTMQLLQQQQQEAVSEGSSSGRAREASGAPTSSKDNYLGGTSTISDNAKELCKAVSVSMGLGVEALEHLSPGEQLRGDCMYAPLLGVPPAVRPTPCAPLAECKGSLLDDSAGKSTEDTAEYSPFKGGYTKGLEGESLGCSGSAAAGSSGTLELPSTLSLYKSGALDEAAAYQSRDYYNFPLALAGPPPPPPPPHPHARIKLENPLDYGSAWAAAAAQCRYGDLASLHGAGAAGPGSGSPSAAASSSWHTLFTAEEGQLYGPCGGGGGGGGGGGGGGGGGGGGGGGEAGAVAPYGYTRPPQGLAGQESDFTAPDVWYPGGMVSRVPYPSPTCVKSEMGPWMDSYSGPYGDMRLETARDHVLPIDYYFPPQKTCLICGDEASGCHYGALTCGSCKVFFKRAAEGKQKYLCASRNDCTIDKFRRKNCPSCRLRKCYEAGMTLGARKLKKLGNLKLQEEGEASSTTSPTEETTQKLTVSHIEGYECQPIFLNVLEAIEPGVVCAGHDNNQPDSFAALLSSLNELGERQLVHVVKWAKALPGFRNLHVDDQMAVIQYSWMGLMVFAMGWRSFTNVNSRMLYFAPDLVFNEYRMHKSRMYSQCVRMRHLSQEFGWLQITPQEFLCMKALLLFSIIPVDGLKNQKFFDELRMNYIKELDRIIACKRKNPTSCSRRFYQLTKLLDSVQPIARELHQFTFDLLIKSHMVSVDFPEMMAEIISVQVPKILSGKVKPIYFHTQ
Summary of the method: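 Beta-lactamase FRET read (2 h RT incubation with LiveBLAzer B/G) following 16 h of compound plus R1881 treatment of AR-UAS-bla HEK293 cells, which had been pre-incubated 4 h at 37C.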

[17] = biological target: Androgen receptor (Homo sapiens) (UniProt P10275); assay: qHTS assay to identify small molecule agonists of the androgen receptor (AR) signaling pathway (AID 743036; active = well fitted activation curve with a large enough effect in the signal ratio in the repeat runs, with a control signal flat, not every such curve was filed as active; the % refers to the signal ratio)
Summary of the method: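 AR-bla HEK293 cells, 2,000/well; 4 h preincubation 37C/5% CO2; compound (DMSO) 16 h at 37C; LiveBLAzer B/G FRET substrate 2 h RT; fluorescence intensity read-out.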

[18] = biological target: Androgen receptor (Homo sapiens) (UniProt P10275); assay: qHTS assay to identify small molecule agonists of the androgen receptor (AR) signaling pathway using the MDA cell line (AID 743040; note: nearly all actives have a fitted effect of over 20% in size)
Summary of the method: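 Luminescence from ONE-Glo, read after 30 min at room temperature, reflects MMTV-driven luciferase in MDA-kb2 cells (AR- and GR-responsive). Treatment lasted 16 h at 37C, 0% CO2.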

[19] = biological target: Androgen receptor (Homo sapiens) (UniProt P10275); assay: qHTS assay to identify small molecule antagonists of the androgen receptor (AR) signaling pathway using the MDA cell line (AID 743042; note: nearly all actives have a fitted effect of over 55% in size)
Summary of the method: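 MDA-kb2 cells (human breast carcinoma, stably carrying an MMTV-luciferase reporter responsive to AR and GR) were plated at 3,000 cells/well and preincubated 5 hr at 37C, then given compound plus R1881 agonist for 16 h. ONE-Glo luminescence was read.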
% is set by controls: 0 for no effect and ±100 for the full control effect.

CCN(Cc1cccc(S(=O)(=O)O)c1)c1ccccc1
inactive: Potency [1] | Potency [2] | outcome [3] | outcome [4] | Potency [5] | Potency [6] | Potency [7] | Potency [8] | Potency [9] | Potency [10] | Potency [11] | outcome [12] | outcome [13] | outcome (Aromatase (Homo sapiens))

CO/N=C(/C(=O)N[C@@H]1C(=O)N2C(C(=O)O)=C(Cn3nnc(C)n3)CS[C@H]12)c1csc(N)n1
inactive: Potency [1] | Potency [14] | Potency [2] | outcome [3] | outcome [4] | Potency [5] | Potency [6] | Potency [7] | outcome [13]

C=CCOC(=O)c1ccc(C(=O)OCC=C)c(C(=O)OCC=C)c1
inactive: Potency [1] | outcome [3] | outcome [4] | Potency [5] | Potency [6] | Potency [7] | Potency [8] | Potency [10] | Potency [11] | outcome [12] | outcome [13] | outcome (Aromatase (Homo sapiens))

CC(C)SCc1ccco1
inactive: Potency [15] | Potency [14] | Potency [2] | outcome [3] | outcome [4] | Potency [6] | Potency [7] | Potency [9] | Potency [10] | Potency [11] | outcome [13] | outcome (Aromatase (Homo sapiens))

O=C(Oc1ccccc1C(=O)O)c1ccccc1O
active: Potency [11] 26.6 µM
inactive: Potency [1] | Potency [2] | outcome [3] | outcome [4] | Potency [5] | Potency [6] | Potency [7] | Potency [8] | Potency [9] | Potency [10] | outcome [12] | outcome [13] | outcome (Aromatase (Homo sapiens))

CC(=O)OC(C)c1ccccc1 (configuration not stated)
inactive: Potency [1] | Potency [14] | Potency [2] | outcome [3] | outcome [4] | Potency [6] | Potency [7] | Potency [8] | Potency [9] | Potency [10] | Potency [11] | outcome [12] | outcome [13] | outcome (Aromatase (Homo sapiens))

CC(=O)OCC(=O)[C@@]1(O)[C@H](OC(C)=O)C[C@H]2[C@@H]3CCC4=CC(=O)C=C[C@]4(C)[C@@]3(F)[C@@H](O)C[C@@]21C
inactive: Potency [1] | outcome [3] | outcome [4] | Potency [5] | Potency [6] | Potency [7] | Potency [9] | Potency [10] | outcome [13] | outcome (Aromatase (Homo sapiens))

CC(C)COC(=O)COc1ccc(Cl)cc1Cl
inactive: Potency [1] | outcome [3] | Potency [16] | outcome [17] | outcome [18] | outcome [4] | outcome [19] | Potency [6] | Potency [7] | Potency [9] | outcome [13] | outcome (Aromatase (Homo sapiens))

c1ccc(CNc2ncnc3nc[nH]c23)cc1
inactive: Potency [1] | outcome [3] | outcome [4] | Potency [6] | Potency [7] | Potency [9] | outcome [13]
active: Potency [2] 48.6 µM

NC(=O)C1(N2CCCCC2)CCN(CCCC(=O)c2ccc(F)cc2)CC1
inactive: Potency [1] | outcome [3] | outcome [4] | Potency [7] | Potency [9] | Potency [10] | Potency [11] | outcome [12] | outcome [13] | outcome (Aromatase (Homo sapiens))

CC(C)(C)c1ccc(C=O)cc1
inactive: Potency [15] | Potency [14] | Potency [2] | outcome [3] | outcome [4] | Potency [5] | Potency [6] | Potency [7] | Potency [9] | Potency [10] | Potency [11] | outcome [12] | outcome [13] | outcome (Aromatase (Homo sapiens))

CCCCCCCCCCCCC1CO1 (configuration not stated)
inactive: Potency [1] | outcome [3] | outcome [4] | Potency [6] | Potency [7] | Potency [8] | Potency [9] | Potency [10] | Potency [11] | outcome [12] | outcome [13] | outcome (Aromatase (Homo sapiens))

CCOC(=O)CCCCCCCCC(=O)OCC
inactive: Potency [1] | outcome [3] | outcome [4] | Potency [5] | Potency [6] | Potency [7] | Potency [8] | Potency [9] | Potency [10] | outcome [12] | outcome [13] | outcome (Aromatase (Homo sapiens))
active: Potency [14] 61.1 µM

OC[C@@H](O)[C@H](O)[C@@H](O)[C@@H](O)CO
inactive: Potency [1] | Potency [14] | Potency [2] | outcome [3] | outcome [4] | Potency [5] | Potency [6] | Potency [7] | Potency [9] | Potency [10] | Potency [11] | outcome [13] | outcome (Aromatase (Homo sapiens))

CCC(C)(CCC(C)C)C(=O)[O-].CCC(C)(CCC(C)C)C(=O)[O-].[Zn+2] (configuration not stated)
inactive: Potency [1] | Potency [14] | Potency [2] | outcome [3] | outcome [4] | Potency [5] | Potency [6] | Potency [7] | Potency [9] | outcome [13]

CCOc1ccc(NC(=O)OC(C)C)cc1OCC
active: Potency [14] 61.1 µM
inactive: Potency [1] | outcome [3] | outcome [4] | Potency [5] | Potency [6] | Potency [7] | Potency [9] | outcome [13] | outcome (Aromatase (Homo sapiens))

O=CO
inactive: viability change, negative = cytotoxic [1] -3.59% [at 7.04 µM] | activity change, negative = cytotoxicity [3] -5.92% [at 7.04 µM] | viability change, negative = cytotoxic [4] -3.77% [at 8.47 µM] | activity change, negative = cytotoxic [5] -0.961% [at 8.44 µM] | activity, negative = inhibition [6] -3.91% [at 8.44 µM] | activation [7] 0.246% [at 8.08 µM] | activity, negative = cytotoxicity [9] 6.52% [at 6.72 µM] | activity change, negative = cytotoxicity [13] 0.807% [at 8.47 µM] | activity, negative = inhibition (Aromatase (Homo sapiens)) 10.9% [at 8.47 µM]

Cc1cc(O)c2c(c1)C(=O)c1cccc(O)c1C2=O
inactive: Potency [15] | outcome [3] | outcome [4] | Potency [5] | Potency [6] | Potency [7] | Potency [9] | Potency [10] | Potency [11] | outcome [12] | outcome (Aromatase (Homo sapiens))
active: Potency [2] 26.7 µM

C=C[Si](C)(C)O[Si](C)(C)C=C
inactive: Potency [1] | Potency [14] | Potency [2] | outcome [3] | outcome [4] | Potency [5] | Potency [6] | Potency [7] | Potency [9] | Potency [10] | Potency [11] | outcome [12] | outcome [13] | outcome (Aromatase (Homo sapiens))

CCCCOC(=O)C(C)OC(=O)CCC (configuration not stated)
inactive: Potency [1] | Potency [14] | Potency [2] | outcome [3] | outcome [4] | Potency [5] | Potency [6] | Potency [7] | Potency [8] | Potency [9] | Potency [10] | Potency [11] | outcome [12] | outcome [13] | outcome (Aromatase (Homo sapiens))
